# Hits are enriched below; roughly 5.6% of the tested compounds scored in any of these assays.
# PfG6PD inh = PfG6PD enzyme inhibitors, primary screen, biochemical, fluorescence intensity, uHTS. glucose-6-phosphate dehydrogenase-6-phosphogluconolactonase (Plasmodium falciparum 3D7). PfGluPho enzyme, NADPH resazurin-diaphorase fluorescence. inhibition, % at 20 µM. 0.78% of 350,000 active. AID 504690, 2011;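 active means inhibition reaching at least a set limit at 20 µM in the primary screen, cut at about 59% in these data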;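 further: 0% = DMSO wells with substrate and 100% = DMSO wells lacking glucose-6-phosphate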
# ALR H2O2 inh = inhibitors of human ALR sulfhydryl oxidase, primary screen, biochemical, H2O2 detection, HRP-luminol luminescence, single point; FAD-linked sulfhydryl oxidase ALR (Homo sapiens), P55789; purified ALR, DTT oxidation; 3.8% of 290,000 active; AID 485317, 2010; inhibition, % (concentration not given with the values);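 active means mean replicate inhibition above about 79%, with every replicate also reaching it, limit read from the data; inconclusive means only one of the two criteria met; inactive means mean below limit and not every replicate reaching it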
# Target sequence (P55789 whole entry, looked up): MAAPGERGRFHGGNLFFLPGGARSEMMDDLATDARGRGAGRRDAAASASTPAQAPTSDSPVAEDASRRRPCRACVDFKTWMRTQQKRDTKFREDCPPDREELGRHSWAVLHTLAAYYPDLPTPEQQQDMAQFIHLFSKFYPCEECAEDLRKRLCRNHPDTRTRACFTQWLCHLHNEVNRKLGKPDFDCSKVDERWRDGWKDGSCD
# PHOSPHO1 block = PubChem AID 1565 | inhibition, % at 13.3 µM | Phosphoethanolamine/phosphocholine phosphatase (Homo sapiens), Q8TCT1 | recombinant PHOSPHO1, absorbance phosphatase assay | 1.1% of 290,000 active; in the data active means inhibition above about 60%
# Target sequence (Q8TCT1 whole entry, looked up): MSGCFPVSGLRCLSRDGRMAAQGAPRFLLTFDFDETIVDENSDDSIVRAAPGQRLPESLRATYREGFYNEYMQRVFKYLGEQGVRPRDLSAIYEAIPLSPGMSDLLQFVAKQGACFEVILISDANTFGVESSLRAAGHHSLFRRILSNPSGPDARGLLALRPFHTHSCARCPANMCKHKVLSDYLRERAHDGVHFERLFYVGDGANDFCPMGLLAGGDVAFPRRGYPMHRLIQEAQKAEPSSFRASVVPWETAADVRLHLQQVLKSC
# M18AAP inhibitor = PfM18AAP inhibitors, malaria aminopeptidase, primary screen, biochemical, QFRET, recombinant enzyme; H-Glu-NHMec fluorogenic cleavage; inhibition, % at 7.35 µM; 1.2% of 290,000 active; AID 1822, 2009;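 active means inhibition above the campaign mean inhibition over all tested compounds plus 3 SD, cut at about 28% in these data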;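 further: 0% = plate median of test compound wells and 100% = 2 mM ZnCl2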
# H9c2 protect = cardioprotection against H2O2-induced cell death, primary screen, uHTS, H9c2 cells, ATPLite luminescence; H9c2 cardiomyocytes, H2O2 injury protection, 2 h; protection from H2O2 cell death, % at 20 µM; 0.63% of 360,000 active;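 active means compounds giving at least 50% protection of heart cells from peroxide-induced death in the single-dose screen, raw or plate-pattern-corrected value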;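 further: 0% = DMSO wells with peroxide and 100% = DMSO wells without peroxide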
# Numbers without * were called inactive; ? = inconclusive; . = no result shown.
SMILES,PfG6PD inh,ALR H2O2 inh,PHOSPHO1 block,M18AAP inhibitor,H9c2 protect
CCC1CC(C(=O)O)CC(=O)N1 (configuration not stated),.,.,.,.,-6
Cc1ccc(C(=O)CSc2n[nH]c(-c3ccco3)n2)cc1C,10,97*,-31,4,-5
CC(C)c1onc(C(=O)Nc2ccc3c(c2)OCO3)c1[N+](=O)[O-],17,-5,-33,7,-2
Cc1ccn(Cc2n[nH]c(=S)n2Cc2ccccc2)n1,32,91*,78*,5,2
CC(=O)NCc1ccc(S(=O)(=O)N/N=C/c2ccc(N(C)C)cc2)cc1,-3,98*,-21,6,-1
CC(C)CNc1ncnc2c1ncn2[C@H]1CN(CCN2CCOCC2)C[C@@H](CO)O1,.,.,.,.,-1
O=C(CCC(=O)Nc1ccc(Br)cc1)N/N=C/c1cc([N+](=O)[O-])ccc1O,-18,-2,0,0,54*
Cc1ccc(S(=O)(=O)N(C)c2ccc(OCC(=O)N3CCCCC3)cc2)cc1,12,-4,-4,7,-10
COc1ccc(Nc2ccnc(Nc3ccc(OC)cc3)n2)cc1,16,98*,2,-1,-19
COc1ccc2c(C)cc(=S)[nH]c2c1,36,.,-85,11,2
CC(=O)Nc1ccc2c(c1)NC(=O)CC2,2,-8,28,5,13
O=[N+]([O-])c1ccc(Cl)c(CN2CCCCCC2)c1,-8,.,.,10,3
CC(NC(=O)COC(=O)c1cc([N+](=O)[O-])ccc1N1CCOCC1)c1ccccc1 (configuration not stated),14,1,61*,5,-4
Cc1[nH]c2ccccc2c1-c1nc(N)sc1C,20,39,5,0,0
COC(=O)c1ccc(/C=N/Nc2nc(-c3ccc(C)cc3)cs2)cc1,32,.,1,-4,-3
CNC[C@H](O)c1cccc(O)c1,-2,6,6,-1,1
COC(=O)[C@@H](Cc1c[nH]c2ccccc12)NCc1ccc(B(O)O)cc1,-11,.,.,.,2
COc1cccc(CN(C)C(=O)Cn2cc(C)c(=O)[nH]c2=O)c1,-16,.,.,.,10
COc1ccc(S(=O)(=O)Cc2ccc(C(=O)N3CCN(C4CCCCC4)CC3)o2)cc1,-7,92*,4,-7,3
Cc1noc(C)c1CSc1nc2ccccc2s1,8,.,-20,-6,-11
Oc1cc(-c2ccccc2)c2ccccc2c1,101*,99*,3,10,-10
CN(C)/N=C/c1c(O)ccc2ccccc12,8,-13,12,-5,-10
COC(CNC(=O)C1CCC(CNS(=O)(=O)c2c(C)cc(C)cc2C)CC1)OC (configuration not stated),7,.,27,-2,3
CCn1c(SCc2cccc(F)c2)nc2c(c1=O)SCC2,-8,97*,-11,8,-5
COc1ccc(OC)c(S(=O)(=O)N2CCCC2C(=O)NC(C)c2ccccc2)c1 (configuration not stated),-4,-11,3,-1,7
SMILES,PfG6PD inh,ALR H2O2 inh,PHOSPHO1 block,M18AAP inhibitor,H9c2 protect
CCCCOc1ccc(CSC2=NCCN2)cc1[N+](=O)[O-],-6,100*,17,2,-8
CCCN1CCc2nc(SCC(=O)Nc3ccc(C)c(Cl)c3)[nH]c(=O)c2C1,-15,98*,25,26,6
COc1cc(C2OCC3C(c4ccc(OC5OC(CO)C(O)C(O)C5O)c(OC)c4)OCC23)ccc1O (configuration not stated),-15,95*,4,41*,1
CN1C(=S)SC(/[N+]([O-])=C/c2ccc(Cl)cc2)C1(C)C (configuration not stated),7,11,28,23,5
CCn1c(SCC(=O)NCCc2ccccc2)nc2sc3c(c2c1=O)CCN(C)C3,4,.,8,16,4
COc1cc(C(=O)N/N=C(\C)Cn2nc([N+](=O)[O-])cc2C)ccc1O,4,83*,-7,-2,2
O=c1ccsc2ccccc12,7,.,.,.,10
O=C(NNC(=O)c1cccnc1SCc1cccc([N+](=O)[O-])c1)c1ccccn1,-38,1,-11,3,83*
O=C(NC1CC1)c1ccc(F)cc1Cl,-2,-5,-7,0,6
CC(C)Cn1c(S(=O)(=O)O)nc2ccccc21,11,-8,4,12,-10
C=CCn1c(N)c(-c2nc3ccccc3n2C)sc1=S,11,90*,1,-11,0
COc1cc(CCC(=O)N2CCN(c3ccccc3)CC2)cc(OC)c1OC,-11,21,20,9,3
CCN1CCCc2cc(CN(CCN3CCOCC3)C(=S)Nc3cccc(C)c3)ccc21,15,95*,-20,15,-2
COc1ccc(-n2ccnc(SCC(=O)NCc3ccccc3Cl)c2=O)cc1,6,99*,26,6,-3
C/C(=N\Nc1ccc(Cl)c(C(=O)O)c1)c1cc2ccccc2o1,25,99*,28,11,10
CC(C)(C)NC(=O)C(Cc1ccccc1)NS(=O)(=O)c1ccc2c(c1)CCC(=O)N2 (configuration not stated),5,98*,6,-14,7
CCOC(=O)c1cnc2ccc(C(=O)OC)cc2c1NCCc1ccc(OC)c(OC)c1,18,-2,1,-2,53*
CCOCC(=O)Nc1nc2ccc(C)cc2s1,-8,97*,4,5,-17
O=C(CSc1nc(-c2ccccc2)cs1)NC(=O)NCc1ccco1,16,2,15,-10,17
CC(C)CSc1nnc(N)s1,-3,-6,-3,-7,16
N#Cc1c(-c2ccccc2)cc(-c2cccs2)nc1SCC(=O)O,-16,99*,-7,4,4
COc1ccc(-c2cc(C(F)(F)F)n3nc(C(=O)N4CCN(C(=O)c5ccco5)CC4)cc3n2)cc1,0,1,15,1,55*
COC(=O)c1ccc(CSc2nccn2C)cc1,5,.,11,2,6
C=CCn1c(-c2ccco2)n[nH]c1=S,20,2,-101,1,2
S=c1[nH]ncc2ccccc12,-2,-26,67*,-2,16
Cc1ccc(NC(=O)CSc2nc(-c3ccco3)nc3cc(=O)[nH]n23)c(Cl)c1,-11,99*,12,-2,7
CCC(C)Sc1nnc(Cc2cc(=O)[nH]c(=O)[nH]2)n1-c1ccc(F)cc1 (configuration not stated),29,98*,36,-8,-3
CN(C)c1ccc(NC(=O)c2cnsn2)cc1,2,99*,28,2,-12
COc1ccc(C=O)cc1CSc1ccccn1,21,97*,20,-1,9

# Screens (PubChem BioAssay)
